Laboratory results from the antibiotic and cytotoxicity screens of Wong et al. (2023).
Out of some 39,000 compounds screened, about 1,500 (3.8%) were called active. For the sample, actives were picked, then their nearest neighbours and some compounds at random.

tested on: HSkMC (human skeletal muscle cells); assay: cytotoxicity call (relative viability < 0.9); conditions: 10 µM

| SMILES | cytotoxicity call |
| --- | --- |
| NS(=O)(=O)OC[C@H]1C[C@@H](Nc2ccnc3cc(-c4cccc(SC(F)(F)F)c4)nn23)[C@H](O)[C@@H]1O | active |
| C[C@@H]1CN([C@H](C)CO)C(=O)c2cc(NC(=O)CCC(F)(F)F)ccc2O[C@@H](C)CCCCO[C@H]1CN(C)Cc1ccc(Cl)c(Cl)c1 | active |
| C[C@H](CO)N1C[C@H](C)[C@@H](CN(C)S(=O)(=O)c2ccc(Oc3ccccc3)cc2)OCc2cn(nn2)CCCC1=O | inactive |
| O=C(O)CN(CC(=O)O)Cc1cc2c(-c3ccccc3C(=O)O)c3cc(CN(CC(=O)O)CC(=O)O)c(=O)cc-3oc2cc1O | inactive |
| C[C@H](CO)N1C[C@H](C)[C@@H](CN(C)Cc2ccc(C(F)(F)F)cc2)Oc2c(NC(=O)c3nc4ccccc4s3)cccc2C1=O | inactive |
| COc1ccc(NC(=O)Nc2ccc3c(c2)CC(=O)N([C@@H](C)CO)C[C@H](C)[C@H](CN(C)Cc2ccc(Cl)c(Cl)c2)O3)cc1 | active |
| CNC(=O)CN1CCN2CCN(CC(=O)NC)CC(=O)[O][Gd]([O]C(=O)C2)[O]C(=O)C1 | inactive |
| O=C(C[C@H]1CC[C@@H]2[C@H](COC[C@H](O)CN2S(=O)(=O)c2ccc(F)cc2)O1)NCCN1CCCCC1 | inactive |
| COCC(=O)N1C[C@@H](C)[C@H](OC)CN(C)C(=O)c2ccc(NC(=O)Nc3cccc(F)c3)cc2OC[C@@H]1C | inactive |
| COc1ccccc1C#Cc1cnc2c(c1)C(=O)N([C@H](C)CO)C[C@@H](C)[C@H](CN(C)C(=O)c1ccc3c(c1)OCO3)O2 | inactive |
| C[C@@H]1CCCCO[C@H](CN(C)Cc2ccc(C(F)(F)F)cc2)[C@H](C)CN([C@@H](C)CO)C(=O)c2cc(NC(=O)Nc3ccc(C(F)(F)F)cc3)ccc2O1 | active |
| CC(C)[Si](C#Cc1ccc(Oc2ccccc2)cc1)(O[Si](C#Cc1ccc(Oc2ccccc2)cc1)(C(C)C)C(C)C)C(C)C | inactive |
| C=CCC[C@H](Cc1ccc(F)cc1)C(=O)OC[C@H](Cc1c[nH]c2ccccc12)NC(=O)[C@H](CC=C)CC(=O)N(CCO)Cc1ccccc1 | inactive |
| Cc1cc(O[C@@H](CCC(F)(F)F)c2ccc(C(=O)NCCC(=O)O)cc2)cc(C)c1-c1ccc(C(C)(C)C)cc1 | active |
| C[C@@H]1CCCCO[C@H](CN(C)S(=O)(=O)c2cccs2)[C@@H](C)CN([C@@H](C)CO)C(=O)c2cc(NC(=O)Nc3ccc(C(F)(F)F)cc3)ccc2O1 | active |
| C=CCC[C@@H](Cc1ccc(F)cc1)C(=O)OC[C@H]1CCCN1C(=O)[C@H](CC=C)CC(=O)N(CCO)Cc1ccccc1 | inactive |
| CC[C@H]1OC[C@@H]2CN(C(=O)CN(C)C)CC[C@H]21 | inactive |
| O=C(CN1CCOCC1)NCC[C@@H]1CC[C@H](NC(=O)Cc2ccccn2)[C@@H](CO)O1 | inactive |
| CC(C)[Si](C#C[Si](C(C)C)(C(C)C)C(C)C)(O[C@H](C)c1cn([C@H](C)c2ccccc2)nn1)C(C)C | inactive |
| CN1CCN(C(=O)C[C@H]2CC[C@H](NC(=O)c3ccc4c(c3)OCO4)[C@H](CO)O2)CC1 | inactive |

| SMILES | cytotoxicity call |
| --- | --- |
| O=C(N[C@@H](c1ccc(-c2ccccc2)cc1)c1cnccn1)C1CCN(Cc2ccc(Oc3ccccc3)cc2)CC1 | inactive |
| C[C@@H]1CN([C@@H](C)CO)C(=O)Cc2cc(NS(=O)(=O)c3ccccc3)ccc2O[C@@H]1CN(C)CC1CC1 | inactive |
| COc1cccc(NC(=O)N(C)C[C@H]2OCc3ccccc3-c3c(n(C)c4ccccc34)C(=O)N([C@@H](C)CO)C[C@H]2C)c1 | inactive |
| COc1cc(C=CC(=O)N2CCCCCCC2)cc(OC)c1OC | inactive |
| Cc1noc(C)c1S(=O)(=O)Nc1ccc2c(c1)CC(=O)N([C@@H](C)CO)C[C@@H](C)[C@@H](CN(C)Cc1ccccc1)O2 | inactive |
| C[C@H](O)C#Cc1ccc2c(c1)O[C@H](CN(C)C(=O)Nc1ccccc1)[C@@H](C)CN([C@@H](C)CO)S2(=O)=O | inactive |
| COc1cccc(S(=O)(=O)N[C@H]2CC[C@@H](CCn3cc(-c4ccccc4OC)nn3)O[C@@H]2CO)c1 | inactive |
| O=C1CSC(=S)N1 | inactive |
| Cc1noc(C)c1S(=O)(=O)N(C)C[C@@H]1Oc2ccc(NC(=O)Nc3ccccc3)cc2CC(=O)N([C@@H](C)CO)C[C@@H]1C | inactive |
| Nc1ncnc2c1ncn2[C@H]1O[C@@H](CO)[C@H](O)[C@@H]1O | inactive |
| COc1ccc(NC(=O)N(C)C[C@H]2OCCCC[C@@H](C)Oc3ccc(NC(=O)Nc4cccc5ccccc45)cc3C(=O)N([C@H](C)CO)C[C@@H]2C)cc1 | inactive |
| COc1ccc(S(=O)(=O)Nc2ccc3c(c2)CC(=O)N([C@@H](C)CO)C[C@@H](C)[C@H](CN(C)Cc2ccc(Cl)c(Cl)c2)O3)cc1 | inactive |
| O=C(NCCN1CCOCC1)[C@@H]1c2ccccc2C(=O)N(Cc2cc(C(F)(F)F)cc(C(F)(F)F)c2)[C@H]1c1ccc(CO)cc1 | inactive |
| C[C@H]1CCCCO[C@@H](CN(C)S(C)(=O)=O)[C@@H](C)CN([C@@H](C)CO)C(=O)c2cc(N(C)C)ccc2O1 | inactive |
| Cc1ccc(S(=O)(=O)Nc2ccc3c(c2)C(=O)N([C@H](C)CO)C[C@H](C)[C@H](CN(C)Cc2ccc(-c4ccccc4)cc2)O3)cc1 | active |
| C[C@H](CO)N1C[C@H](C)[C@H](CN(C)Cc2ccc(C(F)(F)F)cc2)Oc2ccc(NC(=O)Nc3ccc(F)cc3)cc2C1=O | inactive |
| C[C@@H]1CCCCO[C@@H](CN(C)Cc2ccc3c(c2)OCO3)[C@@H](C)CN([C@@H](C)CO)C(=O)c2cc(NC(=O)Nc3cccc4ccccc34)ccc2O1 | inactive |
| O=C1CN(S(=O)(=O)Cc2ccccc2)C[C@@H]2[C@H](c3ccc(C#Cc4cccc(F)c4)cc3)[C@H](CO)N12 | inactive |
| O=S(=O)(N1CCOCC1)N1CCCN(S(=O)(=O)N2CCOCC2)CC1 | inactive |
